# Data reported in article PMC7862700, “An all-to-all approach to the identification of sequence-specific readers for epigenetic DNA modifications on cytosine”.
# Assays:
# Assay in all cases: DAPPL (digital affinity profiling via proximity ligation, sequencing); 10 mM Tris-HCl pH 7.5, 50 mM NaCl, 1 mM DTT, 4% glycerol, room temperature, 30 min; GST-TFs on glutathione beads, 16-mer random dsDNA library, 0.1% formaldehyde crosslink after washing; high values mean tight binding
# FEV = target: T1, FEV (Homo sapiens, UniProt Q99581 1-238); conditions: protein: recombinant; tags: N-terminal GST; dsDNA, one strand shown
# T1 sequence: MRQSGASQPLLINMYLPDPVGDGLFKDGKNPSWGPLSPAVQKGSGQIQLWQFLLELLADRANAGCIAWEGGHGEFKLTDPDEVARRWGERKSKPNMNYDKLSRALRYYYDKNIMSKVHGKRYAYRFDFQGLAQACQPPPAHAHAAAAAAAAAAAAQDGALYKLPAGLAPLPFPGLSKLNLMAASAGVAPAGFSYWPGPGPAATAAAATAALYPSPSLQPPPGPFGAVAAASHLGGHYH
# In short: (§1)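 Binding signal is each hexamer's read frequency for a factor divided by its frequency in the tag-only sample. The factors were GST-fused human transcription factors from yeast, captured on glutathione beads, DNA-barcoded and pooled with that sample. Pools were incubated with 200 nmole of a random double-stranded 16-mer DNA library in Tris/NaCl/DTT/glycerol buffer at room temperature for 30 min, then washed, crosslinked with 0.1% formaldehyde, proximity-ligated with BsaI/T4 ligase (1 h, 37 °C), PCR-amplified and sequenced on an Illumina NextSeq500.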
# ETV5 = ETV5 (Homo sapiens, UniProt P41161 1-510); conditions: protein: recombinant; tags: N-terminal GST; dsDNA, one strand shown
# ETV5, sequence (P41161 whole entry): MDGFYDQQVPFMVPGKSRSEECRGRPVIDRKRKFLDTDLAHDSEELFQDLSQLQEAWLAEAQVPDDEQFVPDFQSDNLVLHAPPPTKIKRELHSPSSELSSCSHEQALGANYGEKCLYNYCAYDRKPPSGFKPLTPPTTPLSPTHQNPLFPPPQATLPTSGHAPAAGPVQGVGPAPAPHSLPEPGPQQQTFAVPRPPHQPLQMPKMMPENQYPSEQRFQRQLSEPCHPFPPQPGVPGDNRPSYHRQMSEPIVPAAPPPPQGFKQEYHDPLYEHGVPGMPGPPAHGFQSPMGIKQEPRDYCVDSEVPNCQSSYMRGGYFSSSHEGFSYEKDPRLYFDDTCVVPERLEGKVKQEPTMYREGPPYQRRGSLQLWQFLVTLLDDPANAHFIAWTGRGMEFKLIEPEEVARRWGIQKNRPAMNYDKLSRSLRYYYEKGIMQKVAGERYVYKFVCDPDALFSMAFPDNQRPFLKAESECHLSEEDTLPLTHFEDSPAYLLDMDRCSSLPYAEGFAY
# In short: as §1
# HSF1 = HSF1 (Homo sapiens, UniProt Q00613 1-529); conditions: protein: recombinant; tags: N-terminal GST; chain copies: 3; dsDNA, one strand shown
# HSF1, sequence (Q00613 whole entry): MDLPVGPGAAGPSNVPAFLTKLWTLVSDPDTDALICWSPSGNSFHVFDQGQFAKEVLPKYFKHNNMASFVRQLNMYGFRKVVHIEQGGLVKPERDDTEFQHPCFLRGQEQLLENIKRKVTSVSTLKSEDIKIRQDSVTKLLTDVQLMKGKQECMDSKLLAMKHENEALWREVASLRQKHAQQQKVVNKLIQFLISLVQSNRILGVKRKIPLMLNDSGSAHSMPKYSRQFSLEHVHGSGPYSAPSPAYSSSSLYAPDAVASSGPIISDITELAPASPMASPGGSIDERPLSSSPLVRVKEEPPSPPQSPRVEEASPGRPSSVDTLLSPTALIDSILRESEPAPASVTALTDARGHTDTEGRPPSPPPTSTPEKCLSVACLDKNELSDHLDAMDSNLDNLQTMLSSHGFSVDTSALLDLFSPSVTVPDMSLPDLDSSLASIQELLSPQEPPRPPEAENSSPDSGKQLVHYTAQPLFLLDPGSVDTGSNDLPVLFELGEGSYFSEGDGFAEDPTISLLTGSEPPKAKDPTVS
# In short: as §1
# SPIC = target: T2, SPIC (Homo sapiens, UniProt Q8N5J4 1-248); conditions: protein: recombinant; tags: N-terminal GST; dsDNA, one strand shown
# T2 sequence: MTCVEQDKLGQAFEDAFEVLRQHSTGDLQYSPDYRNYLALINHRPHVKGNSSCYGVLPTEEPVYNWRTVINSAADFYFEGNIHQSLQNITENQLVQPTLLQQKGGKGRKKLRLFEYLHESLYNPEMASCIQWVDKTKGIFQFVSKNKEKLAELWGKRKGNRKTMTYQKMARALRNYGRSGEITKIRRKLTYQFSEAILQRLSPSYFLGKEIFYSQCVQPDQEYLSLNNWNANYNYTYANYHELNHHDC
# In short: as §1
# ELF4 = ELF4 (Homo sapiens, UniProt Q99607 1-663); conditions: protein: recombinant; tags: N-terminal GST; dsDNA, one strand shown
# ELF4, sequence (Q99607 whole entry): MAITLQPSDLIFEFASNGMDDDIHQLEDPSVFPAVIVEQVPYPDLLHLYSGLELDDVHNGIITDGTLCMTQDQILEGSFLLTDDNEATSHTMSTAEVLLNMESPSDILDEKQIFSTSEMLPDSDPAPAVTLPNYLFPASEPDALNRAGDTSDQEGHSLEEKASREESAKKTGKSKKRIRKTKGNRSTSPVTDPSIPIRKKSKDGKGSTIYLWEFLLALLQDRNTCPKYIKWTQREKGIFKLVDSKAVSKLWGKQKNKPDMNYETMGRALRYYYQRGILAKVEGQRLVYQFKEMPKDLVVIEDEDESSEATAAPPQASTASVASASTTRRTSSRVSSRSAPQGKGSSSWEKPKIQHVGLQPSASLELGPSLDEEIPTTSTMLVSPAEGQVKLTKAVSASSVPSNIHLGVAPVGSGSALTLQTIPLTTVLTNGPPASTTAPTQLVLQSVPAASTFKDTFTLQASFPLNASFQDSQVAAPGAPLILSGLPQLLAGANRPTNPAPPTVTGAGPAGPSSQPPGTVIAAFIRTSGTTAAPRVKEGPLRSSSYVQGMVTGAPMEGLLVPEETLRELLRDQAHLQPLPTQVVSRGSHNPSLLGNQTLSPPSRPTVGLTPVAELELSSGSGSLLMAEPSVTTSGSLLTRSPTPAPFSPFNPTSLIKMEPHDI
# In short: as §1
# ELK4 = target: T3, ELK4 (Homo sapiens, UniProt P28324-2 1-405); conditions: protein: recombinant; tags: N-terminal GST; dsDNA, one strand shown
# T3 sequence: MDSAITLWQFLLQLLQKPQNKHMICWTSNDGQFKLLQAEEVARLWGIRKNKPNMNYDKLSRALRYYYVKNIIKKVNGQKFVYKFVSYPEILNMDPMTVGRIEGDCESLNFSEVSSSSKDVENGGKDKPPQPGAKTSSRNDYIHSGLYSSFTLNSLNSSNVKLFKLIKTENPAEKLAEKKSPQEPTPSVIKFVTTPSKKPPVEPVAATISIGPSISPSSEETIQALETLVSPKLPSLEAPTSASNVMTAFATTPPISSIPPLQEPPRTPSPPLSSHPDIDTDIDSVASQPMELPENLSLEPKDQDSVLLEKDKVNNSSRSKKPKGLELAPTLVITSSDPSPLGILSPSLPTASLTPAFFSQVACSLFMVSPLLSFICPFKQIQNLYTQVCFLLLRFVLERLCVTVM
# In short: as §1
# ETV2 = target: T4, ETV2 (Homo sapiens, UniProt O00321 1-342); conditions: protein: recombinant; tags: N-terminal GST; dsDNA, one strand shown
# T4 sequence: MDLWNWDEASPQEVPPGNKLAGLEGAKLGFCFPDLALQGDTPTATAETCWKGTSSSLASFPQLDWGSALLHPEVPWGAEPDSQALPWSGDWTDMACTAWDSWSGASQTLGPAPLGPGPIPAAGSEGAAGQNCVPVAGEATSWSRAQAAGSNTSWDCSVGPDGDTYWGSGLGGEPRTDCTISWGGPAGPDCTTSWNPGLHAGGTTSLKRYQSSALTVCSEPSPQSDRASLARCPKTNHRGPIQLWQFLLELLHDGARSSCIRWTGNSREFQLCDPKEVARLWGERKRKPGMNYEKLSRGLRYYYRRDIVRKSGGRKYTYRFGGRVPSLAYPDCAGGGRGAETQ
# In short: as §1
# ELF3 = target: T5, ELF3 (Homo sapiens, UniProt P78545 1-371); conditions: protein: recombinant; tags: N-terminal GST; dsDNA, one strand shown
# T5 sequence: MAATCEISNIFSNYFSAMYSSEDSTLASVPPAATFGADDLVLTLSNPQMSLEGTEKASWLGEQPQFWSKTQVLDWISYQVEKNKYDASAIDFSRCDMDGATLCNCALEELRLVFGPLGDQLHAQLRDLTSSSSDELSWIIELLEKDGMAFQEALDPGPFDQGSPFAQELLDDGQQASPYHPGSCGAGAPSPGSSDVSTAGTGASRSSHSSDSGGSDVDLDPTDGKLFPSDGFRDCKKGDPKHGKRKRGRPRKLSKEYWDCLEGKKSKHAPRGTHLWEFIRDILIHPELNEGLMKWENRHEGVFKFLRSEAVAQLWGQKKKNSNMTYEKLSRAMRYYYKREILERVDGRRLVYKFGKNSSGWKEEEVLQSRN
# In short: as §1
# CRX = CRX (Homo sapiens, UniProt O43186 1-299); conditions: protein: recombinant; tags: N-terminal GST; dsDNA, one strand shown
# CRX, sequence (O43186 whole entry): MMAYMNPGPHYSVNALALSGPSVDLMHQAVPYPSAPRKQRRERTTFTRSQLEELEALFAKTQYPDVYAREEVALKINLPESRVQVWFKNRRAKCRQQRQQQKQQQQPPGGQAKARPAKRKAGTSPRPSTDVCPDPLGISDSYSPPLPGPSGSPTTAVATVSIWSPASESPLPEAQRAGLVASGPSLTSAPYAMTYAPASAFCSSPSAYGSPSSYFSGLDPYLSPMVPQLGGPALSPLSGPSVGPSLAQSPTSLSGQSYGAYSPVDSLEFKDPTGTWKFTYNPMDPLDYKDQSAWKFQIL
# In short: as §1
# ETV1 = ETV1 (Homo sapiens, UniProt P50549 1-477); conditions: protein: recombinant; tags: N-terminal GST; dsDNA, one strand shown
# ETV1, sequence (P50549 whole entry): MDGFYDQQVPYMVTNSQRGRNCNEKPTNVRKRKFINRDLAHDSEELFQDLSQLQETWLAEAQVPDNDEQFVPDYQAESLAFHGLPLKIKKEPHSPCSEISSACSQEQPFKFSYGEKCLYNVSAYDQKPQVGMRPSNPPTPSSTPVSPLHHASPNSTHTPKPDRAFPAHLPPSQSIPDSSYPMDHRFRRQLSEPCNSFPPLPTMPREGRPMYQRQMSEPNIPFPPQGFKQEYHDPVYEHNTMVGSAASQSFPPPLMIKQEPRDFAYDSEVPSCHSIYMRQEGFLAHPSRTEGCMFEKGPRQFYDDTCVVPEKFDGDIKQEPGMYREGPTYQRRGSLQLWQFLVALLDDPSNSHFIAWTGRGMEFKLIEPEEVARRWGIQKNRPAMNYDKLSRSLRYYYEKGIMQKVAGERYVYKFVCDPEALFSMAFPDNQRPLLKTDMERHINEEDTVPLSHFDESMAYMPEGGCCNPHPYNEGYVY
# In short: as §1
# ERF = target: T6, ERF (Homo sapiens, UniProt P50548 1-548); conditions: protein: recombinant; tags: N-terminal GST; dsDNA, one strand shown
# T6 sequence: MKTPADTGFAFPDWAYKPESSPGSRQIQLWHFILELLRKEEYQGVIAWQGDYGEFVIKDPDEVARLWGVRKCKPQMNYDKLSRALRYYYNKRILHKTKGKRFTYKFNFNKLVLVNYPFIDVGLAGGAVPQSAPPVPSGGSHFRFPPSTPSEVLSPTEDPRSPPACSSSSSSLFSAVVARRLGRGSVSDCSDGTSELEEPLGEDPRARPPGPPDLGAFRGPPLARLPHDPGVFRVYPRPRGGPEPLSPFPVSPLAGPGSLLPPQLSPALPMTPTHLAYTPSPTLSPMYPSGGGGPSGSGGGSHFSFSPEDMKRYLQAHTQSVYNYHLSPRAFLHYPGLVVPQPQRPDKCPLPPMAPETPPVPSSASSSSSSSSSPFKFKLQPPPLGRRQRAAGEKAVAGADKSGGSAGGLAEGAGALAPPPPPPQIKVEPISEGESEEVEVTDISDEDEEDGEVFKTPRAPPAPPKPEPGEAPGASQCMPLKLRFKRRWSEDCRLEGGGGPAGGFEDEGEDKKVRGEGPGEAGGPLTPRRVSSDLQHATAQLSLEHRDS
# In short: as §1
# ETV3L = target: T7, ETV3L (Homo sapiens, UniProt Q6ZN32 1-361); conditions: protein: recombinant; tags: N-terminal GST; dsDNA, one strand shown
# T7 sequence: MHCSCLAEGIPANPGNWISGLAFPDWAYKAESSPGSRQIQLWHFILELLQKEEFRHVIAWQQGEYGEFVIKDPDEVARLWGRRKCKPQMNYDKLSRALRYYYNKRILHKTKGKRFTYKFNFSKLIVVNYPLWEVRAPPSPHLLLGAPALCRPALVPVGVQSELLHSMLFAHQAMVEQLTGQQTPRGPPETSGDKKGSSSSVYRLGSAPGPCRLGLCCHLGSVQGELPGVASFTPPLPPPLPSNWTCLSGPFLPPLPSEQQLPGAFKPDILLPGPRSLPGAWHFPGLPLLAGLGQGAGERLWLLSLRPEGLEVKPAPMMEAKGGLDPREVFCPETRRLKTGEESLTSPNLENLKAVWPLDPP
# In short: as §1
# ETS2 = target: T8, ETS2 (Homo sapiens, UniProt P15036 1-469); conditions: protein: recombinant; tags: N-terminal GST; dsDNA, one strand shown
# T8 sequence: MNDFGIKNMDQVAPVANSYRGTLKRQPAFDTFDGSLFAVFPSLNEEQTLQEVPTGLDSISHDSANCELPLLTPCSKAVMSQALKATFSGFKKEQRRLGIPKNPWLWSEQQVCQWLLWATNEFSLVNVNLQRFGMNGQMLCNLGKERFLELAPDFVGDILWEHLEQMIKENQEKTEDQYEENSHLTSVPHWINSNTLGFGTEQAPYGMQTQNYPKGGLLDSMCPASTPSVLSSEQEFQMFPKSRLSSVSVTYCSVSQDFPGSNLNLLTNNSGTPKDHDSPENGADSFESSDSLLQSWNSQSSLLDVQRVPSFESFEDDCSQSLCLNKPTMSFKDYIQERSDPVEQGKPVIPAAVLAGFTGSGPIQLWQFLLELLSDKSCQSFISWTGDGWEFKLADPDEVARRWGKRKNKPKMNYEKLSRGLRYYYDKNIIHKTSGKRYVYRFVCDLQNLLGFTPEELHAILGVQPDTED
# In short: as §1
# SPDEF = target: T9, SPDEF (Homo sapiens, UniProt O95238 1-335); conditions: protein: recombinant; tags: N-terminal GST; dsDNA, one strand shown
# T9 sequence: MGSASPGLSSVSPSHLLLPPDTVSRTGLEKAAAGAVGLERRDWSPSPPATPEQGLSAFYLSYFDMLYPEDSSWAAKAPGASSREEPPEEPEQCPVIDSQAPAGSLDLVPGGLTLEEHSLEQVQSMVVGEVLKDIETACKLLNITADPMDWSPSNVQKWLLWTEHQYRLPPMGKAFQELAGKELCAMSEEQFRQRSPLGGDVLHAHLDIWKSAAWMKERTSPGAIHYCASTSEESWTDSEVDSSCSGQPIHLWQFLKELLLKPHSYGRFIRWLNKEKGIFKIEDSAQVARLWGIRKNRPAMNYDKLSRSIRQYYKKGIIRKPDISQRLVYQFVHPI
# In short: as §1
# ETV7 = target: T10, ETV7 (Homo sapiens, UniProt Q9Y603 1-341); conditions: protein: recombinant; tags: N-terminal GST; dsDNA, one strand shown
# T10 sequence: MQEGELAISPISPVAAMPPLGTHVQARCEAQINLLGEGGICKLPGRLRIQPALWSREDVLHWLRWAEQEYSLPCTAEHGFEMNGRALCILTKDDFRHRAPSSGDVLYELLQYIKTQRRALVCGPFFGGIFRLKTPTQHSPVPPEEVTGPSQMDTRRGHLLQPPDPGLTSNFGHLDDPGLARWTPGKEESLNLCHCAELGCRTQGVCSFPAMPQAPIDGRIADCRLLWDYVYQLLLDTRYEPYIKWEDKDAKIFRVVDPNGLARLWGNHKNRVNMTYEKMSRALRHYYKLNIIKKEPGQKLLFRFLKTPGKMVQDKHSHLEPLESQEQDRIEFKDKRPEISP
# In short: as §1
# ELF5 = target: T11, ELF5 (Homo sapiens, UniProt Q9UKW6-2 1-255); conditions: protein: recombinant; tags: N-terminal GST; dsDNA, one strand shown
# T11 sequence: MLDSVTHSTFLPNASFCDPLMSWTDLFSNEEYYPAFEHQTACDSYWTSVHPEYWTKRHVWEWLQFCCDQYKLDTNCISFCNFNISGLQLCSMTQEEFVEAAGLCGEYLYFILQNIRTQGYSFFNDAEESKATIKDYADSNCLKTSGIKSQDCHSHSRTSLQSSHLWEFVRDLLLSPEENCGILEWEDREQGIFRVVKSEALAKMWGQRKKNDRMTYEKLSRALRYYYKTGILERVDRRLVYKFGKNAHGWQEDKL
# In short: as §1
# ETV3 = target: T12, ETV3 (Homo sapiens, UniProt P41162-2 1-143); conditions: protein: recombinant; tags: N-terminal GST; dsDNA, one strand shown
# T12 sequence: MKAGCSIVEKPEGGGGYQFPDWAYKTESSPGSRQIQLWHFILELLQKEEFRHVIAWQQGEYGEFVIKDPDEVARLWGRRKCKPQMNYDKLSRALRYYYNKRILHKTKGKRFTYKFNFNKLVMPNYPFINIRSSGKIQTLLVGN
# In short: as §1
# ETV6 = ETV6 (Homo sapiens, UniProt P41212 1-452); conditions: protein: recombinant; tags: N-terminal GST; dsDNA, one strand shown
# ETV6, sequence (P41212 whole entry): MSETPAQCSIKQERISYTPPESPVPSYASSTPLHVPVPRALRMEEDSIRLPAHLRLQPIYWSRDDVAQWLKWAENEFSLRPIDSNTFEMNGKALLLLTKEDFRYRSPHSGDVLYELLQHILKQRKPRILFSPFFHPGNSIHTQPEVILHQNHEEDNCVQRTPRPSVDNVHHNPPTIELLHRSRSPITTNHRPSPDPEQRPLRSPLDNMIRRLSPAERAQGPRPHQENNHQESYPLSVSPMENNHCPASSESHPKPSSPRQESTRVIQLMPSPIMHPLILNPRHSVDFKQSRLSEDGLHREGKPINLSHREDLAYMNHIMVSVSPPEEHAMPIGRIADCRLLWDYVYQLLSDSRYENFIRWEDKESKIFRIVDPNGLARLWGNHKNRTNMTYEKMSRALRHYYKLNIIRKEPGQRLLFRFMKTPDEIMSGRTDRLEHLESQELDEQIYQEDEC
# In short: as §1
sequence,measurement,setting,value
TTCTCC,binding signal,FEV,"1.63 fold enrichment (6-mer frequency, TF over GST control)"
same,binding signal,ETV5,"1.49 fold enrichment (6-mer frequency, TF over GST control)"
same,binding signal,HSF1,"1.98 fold enrichment (6-mer frequency, TF over GST control)"
same,binding signal,SPIC,"1.37 fold enrichment (6-mer frequency, TF over GST control)"
same,binding signal,ELF4,"1.51 fold enrichment (6-mer frequency, TF over GST control)"
same,binding signal,ELK4,"1.63 fold enrichment (6-mer frequency, TF over GST control)"
same,binding signal,ETV2,"1.39 fold enrichment (6-mer frequency, TF over GST control)"
same,binding signal,ELF3,"1.4 fold enrichment (6-mer frequency, TF over GST control)"
same,binding signal,CRX,"1.51 fold enrichment (6-mer frequency, TF over GST control)"
same,binding signal,ETV1,"1.45 fold enrichment (6-mer frequency, TF over GST control)"
same,binding signal,ERF,"1.53 fold enrichment (6-mer frequency, TF over GST control)"
same,binding signal,ETV3L,"1.58 fold enrichment (6-mer frequency, TF over GST control)"
same,binding signal,ETS2,"1.53 fold enrichment (6-mer frequency, TF over GST control)"
same,binding signal,SPDEF,"1.52 fold enrichment (6-mer frequency, TF over GST control)"
same,binding signal,ETV7,"1.46 fold enrichment (6-mer frequency, TF over GST control)"
same,binding signal,ELF5,"1.51 fold enrichment (6-mer frequency, TF over GST control)"
same,binding signal,ETV3,"1.5 fold enrichment (6-mer frequency, TF over GST control)"
same,binding signal,ETV6,"1.48 fold enrichment (6-mer frequency, TF over GST control)"
